Results on 38 compounds are retold here after PubChem BioAssay (NCATS).

Inconclusive results are not listed. The source made the active and inactive calls. Unless noted, calls follow the shape of the dose curve; as a rule, active = well fitted curve in the direction sought with a large enough effect; inconclusive = small, poorly fitted or top-dose-only effect, or another doubt; inactive = no such curve, though single readings can be large; an effect the other way counts as inactive or inconclusive.

The target in one test is Phenylethanolamine N-methyltransferase (Homo sapiens) (UniProt P11086). Nature of the test: Confirmatory Screen for Target Class Profiling of Small Molecule Inhibitors of Methyltransferases (AID 1745852). The settings on record: MTase-Glo luminescence, SAH detection, recombinant enzyme; measured here: PNMT max response; stronger effect = lower value.
Phenylethanolamine N-methyltransferase (Homo sapiens), sequence (P11086 whole entry, looked up): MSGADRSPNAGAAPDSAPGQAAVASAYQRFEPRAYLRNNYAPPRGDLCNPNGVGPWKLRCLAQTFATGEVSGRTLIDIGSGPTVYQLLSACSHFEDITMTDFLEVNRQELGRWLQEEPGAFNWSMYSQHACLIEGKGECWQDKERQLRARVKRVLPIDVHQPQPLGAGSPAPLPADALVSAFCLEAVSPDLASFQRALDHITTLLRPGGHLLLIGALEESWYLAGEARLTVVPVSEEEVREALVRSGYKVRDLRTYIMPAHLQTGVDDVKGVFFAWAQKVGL
With `CNC1CCc2ccccc21` (stereo not given), the activity is -50.7%.
On to `NC(=O)c1ccc(N2CC3CCC(C2)N3CC(F)(F)F)nn1`, for which the activity turned out to be 10.9%.
Consider `C=C[C@H]1CN2CC[C@H]1C[C@@H]2CNC(=O)Nc1ccc(Br)cc1`, for which the activity was 4.01%.
As to `CN(CCc1ccccn1)C[C@H]1CN2CC[C@H]1C[C@@H]2CNC(=O)Nc1ccsc1`, the activity was -0.547%.
In the case of `CC(=O)NC[C@H]1C[C@@H]2CCN1C[C@@H]2c1cc(-c2ccc3ccccc3c2)nn1C`, the activity amounted to 2.7%.
On to `COc1ccc(-c2cc([C@H]3CN4CC[C@H]3C[C@@H]4CN)nc(C)n2)cc1OC`, for which the activity is 2.63%.
On to `CC(=O)c1cccc(NC(=O)NC[C@H]2C[C@@H]3CCN2C[C@@H]3c2cc(-c3ccc(F)cc3)nc(C)n2)c1`, for which the activity turned out to be 3.37%.
On to `CC[C@H]1CN2CC[C@H]1C[C@@H]2CNCc1ccc(-c2ccccc2)cc1`, for which the activity was -4.01%.
Consider `COc1ccc(-c2cc3c(cn2)CN(C)CCN3)cn1`, for which the activity was -1.09%.
The same measure, in the same setting: the result for `[Cl][Pt].[NH2-].[NH2-].c1ccncc1` reads 0.0118%.
For `C[C@H]1CCCC(=O)CCC/C=C/c2cc(O)cc(O)c2C(=O)O1`, the activity was -95%.

Test system in the next test: not listed separately
Nature of the test: NCATS anti-infectives library activity on HEK293 viability as a counter-qHTS vs the C. elegans viability qHTS (AID 1745854).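 Also: HEK293 cells exposed to compounds for 24 hr before the viability read.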 Also: potency is read from the fitted curve at half-maximal effect. As to activity change, negative = cytotoxicity: % is scaled to controls: 0 for no effect and ±100 for the full control effect. The settings on record: HEK293 viability counter-screen; series mostly up to 41.8 µM; activity change, negative = cytotoxicity: at the top concentration. The essentials: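 Cytotoxicity in human HEK293 cells is measured by ATP-dependent CellTiter-Glo luminescence following a 24 hr incubation with titrated library compounds at 37C. Top final concentration is 41.7 uM.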
`O=C(Nc1ccccc1F)N[C@@H]1N=C(c2ccccc2)c2ccccc2NC1=O`: the “activity change, negative = cytotoxicity” value was -2.96% (inactive).
Regarding `O=C(Nc1ccccc1F)N[C@H]1N=C(c2ccccc2)c2ccccc2NC1=O`, the “activity change, negative = cytotoxicity” value was -6.87% (inactive).
The same measure, in the same setting: the result for `C[C@@H](N)C(=O)N[C@@H](CO)C(=O)N[C@H](C(=O)N[C@H](C(=O)N[C@H](C(=O)N[C@@H](CC(N)=O)C(=O)N[C@@H](Cc1ccc(O)cc1)C(=O)N[C@H](C(N)=O)[C@@H](C)O)[C@@H](C)O)[C@@H](C)O)[C@@H](C)O` reads 2.02% (inactive); that for `CN(C)C/C=C/C(=O)Nc1cccc(C(OCCN2CCCCC2)c2cc3nccc(C(=O)O)c3s2)c1` (stereo not given), -6.15% (inactive); that for `CCCC(=O)O[C@H]1CN2CC[C@H](O)[C@@H]2[C@@H](O)[C@@H]1O`, -22.7% (inactive).
For the compound `C[C@@H](COc1ccc(Oc2ccccc2)cc1)Oc1ccccn1`, the “activity change, negative = cytotoxicity” value is -17.7% [at 83.3 µM] (inactive).
Regarding `CC[C@H]1CN2CCc3cc(OC)c(OC)cc3[C@@H]2C[C@@H]1C[C@H]1NCCc2cc(O)c(OC)cc21`, the “activity change, negative = cytotoxicity” value is -26.8% (inactive).
As for `Nc1ncnc2c1ccn2[C@@H]1O[C@H](CO)[C@@H](O)[C@H]1O`, the Potency was 1.12 µM (active).
For `CC(C)=CCC[C@](C)(O)[C@H]1CC[C@@]2(C)[C@H]1[C@@H](O)CC1[C@@]3(C)CC[C@@H](O[C@@H]4O[C@H](CO)[C@@H](O)[C@H](O)[C@H]4O)C(C)(C)C3CC[C@]12C` (stereo not given in full), the “activity change, negative = cytotoxicity” value was -20.8% (inactive).
Take `CC(=O)O[C@H]1[C@H]2[C@@H](OC(=O)Cc3ccccc3)[C@@H](C)C[C@]2(OC(C)=O)C(=O)/C(C)=C/[C@@H]2[C@H](CC[C@@]13CO3)C2(C)C`: the “activity change, negative = cytotoxicity” value is -29% (inactive).
For `[Hg+][c]1ccccc1`, the Potency was 2 µM (active).
In the case of `Nc1cccc(C(OCCN2CCCCC2)c2cc3nccc(C(=O)O)c3s2)c1` (stereo not given), the “activity change, negative = cytotoxicity” value is -3.19% (inactive).
The same measure, in the same setting: for `O=c1ccc2ccc3occc3c2o1` the value was 11.1% (inactive).

Test system in a further test: not listed separately
Nature of the test: NCATS anti-infectives library activity on the primary C. elegans qHTS viability assay (AID 1745855; calls by dose curve; also: potency is read from the fitted curve at half-maximal effect). Particulars: C. elegans worm area imaging, day 7; series mostly up to 41.8 µM. A digest of the protocol:
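Viability is taken from GFP fluorescence of PE254-GFP-FLuc C. elegans imaged by laser cytometry over 7 days. Ten L1 worms per well grow at 21 °C on TOP10 E. coli capsules with titrated compound; levamisole marks toxicity.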
(In qHTS, concentration-response curves come from the screen itself.)
In the case of `COC(=O)C[C@@](O)(CCC(C)(C)O)C(=O)O[C@@H]1C(OC)=C[C@]23CCCN2CCc2cc4c(cc2[C@@H]13)OCO4`, the “outcome” value is “inactive”.
Regarding `CC[C@H]1CN2CCc3cc(OC)c(OC)cc3[C@@H]2C[C@@H]1C[C@H]1NCCc2cc(O)c(OC)cc21`, the “outcome” value was “inactive”.
On to `[Hg+][c]1ccccc1`, for which the Potency is 8.16 µM (active).

In a further test the target is Nuclear receptor subfamily 1 group I member 3 (Homo sapiens) (UniProt Q14994). Nature of the test: Primary qHTS for antagonist of constitutive androstane receptor (CAR) against the NCATS DSHEA and TCM libraries (AID 1794836). The settings on record: CAR reporter cell assay, antagonist mode, luciferase; series mostly up to 40 µM; activity change, negative = inhibition: at the top concentration. The essentials: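 HepG2 cells stably carrying hCAR and a CYP2B6 luciferase reporter (2,500 cells/well) attached for 5 h, then received compounds with 48 uM CITCO for 24 h at 37C. ONE-Glo luminescence read antagonism; CellTiter-Fluor (405/540 nm) gave viability.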
Nuclear receptor subfamily 1 group I member 3 (Homo sapiens), sequence (Q14994 whole entry, looked up): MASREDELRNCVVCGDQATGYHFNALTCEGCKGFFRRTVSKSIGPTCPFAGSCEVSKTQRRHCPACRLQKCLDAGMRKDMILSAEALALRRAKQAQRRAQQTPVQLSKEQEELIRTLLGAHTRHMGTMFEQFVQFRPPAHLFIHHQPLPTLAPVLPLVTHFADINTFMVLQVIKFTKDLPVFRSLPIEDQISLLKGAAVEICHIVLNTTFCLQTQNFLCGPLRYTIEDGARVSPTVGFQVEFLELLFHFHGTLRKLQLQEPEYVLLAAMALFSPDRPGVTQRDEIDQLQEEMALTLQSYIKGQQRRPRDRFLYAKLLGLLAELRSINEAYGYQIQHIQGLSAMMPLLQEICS
Take `O=C(/C=C/c1ccc(O)c(O)c1)O[C@@H]1CC(C(=O)O)=C[C@@H](O)[C@H]1O`: the “activity change, negative = inhibition” value was -17.1% (inactive).
For the compound `Cc1ccc(O)c(O)c1`, the “activity change, negative = inhibition” value was 90.4% [at 68.2 µM] (inactive).
Turning to `CC12CC3(O)OC(O1)C1(COC(=O)c4ccc(O)cc4)C3CC21OC1OC(CO)C(O)C(O)C1O` (stereo not given), the “activity change, negative = inhibition” value is -21.8% (inactive).
Turning to `CC(C)(O)[C@@H]1CC[C@](C)([C@@H]2[C@H](O)C[C@]3(C)C4C[C@@H](O[C@H]5O[C@@H](CO)[C@H](O)[C@@H](O)[C@@H]5O)C5C(C)(C)[C@H](O[C@H]6OC[C@H](O)[C@@H](O)[C@@H]6O)CC[C@]56CC46CC[C@@]23C)O1` (stereo not given in full), the “activity change, negative = inhibition” value is -26.1% (inactive).
`C=C(C)C(CC=C(C)C)CC12CC(CC=C(C)C)C(C)(C)C(CC=C(C)C)(C(=O)/C(=C(\O)c3ccc(O)c(O)c3)C1=O)C2=O` (stereo not given): the “activity change, negative = inhibition” value is -11% (inactive).
In the case of `COc1cc(-c2oc3cc(O)cc(O)c3c(=O)c2O)ccc1O`, the “activity change, negative = inhibition” value is -6.67% (inactive).
As to `CCCCCCCCC[C@@H](O)CC(=O)CCc1ccc(O)c(OC)c1`, the “activity change, negative = inhibition” value was 123% (inactive).
As for `CCC(/C=C/[C@@H](C)[C@H]1CCC2C3CC=C4C[C@@H](O)CC[C@]4(C)C3CC[C@@]21C)C(C)C` (stereo not given in full), the “activity change, negative = inhibition” value was -19.8% (inactive).
In the case of `O=c1cc(-c2ccc(O)c(O)c2)oc2cc(O[C@@H]3O[C@@H](CO)[C@@H](O)[C@@H](O)[C@H]3O)cc(O)c12`, the “activity change, negative = inhibition” value is 131% (inactive).
Consider `C=C1C[C@@]23CC[C@H]4[C@@](C)(CCC[C@@]4(C)C(=O)O[C@@H]4O[C@H](CO)[C@@H](O)[C@H](O)[C@H]4O[C@@H]4O[C@H](CO)[C@@H](O)[C@H](O)[C@H]4O)[C@@H]2CC[C@]1(O[C@@H]1O[C@H](CO)[C@@H](O)[C@H](O)[C@H]1O[C@@H]1O[C@H](CO)[C@@H](O)[C@H](O)[C@H]1O)C3`, for which the “activity change, negative = inhibition” value is -28.7% (inactive).
On the same count and under the same terms, the result for `C=C1C[C@@]23CC[C@H]4[C@](C)(CCC[C@]4(C)C(=O)O[C@@H]4O[C@H](CO)[C@@H](O)[C@H](O)[C@H]4O)[C@@H]2CC[C@]1(O[C@H]1O[C@@H](CO)[C@H](O)[C@@H](O)[C@@H]1O)C3` reads -22.3% (inactive).
For the compound `CC(C)(O)[C@@H]1CC[C@](C)([C@H]2[C@@H](O)C[C@@]3(C)[C@@H]4C[C@H](O)[C@H]5C(C)(C)[C@@H](O[C@@H]6OC[C@@H](O)[C@H](O)[C@H]6O[C@@H]6O[C@H](CO)[C@@H](O)[C@H](O)[C@H]6O)CC[C@@]56C[C@@]46CC[C@]23C)O1`, the “activity change, negative = inhibition” value is -17.3% (inactive).
For the compound `CCCCCCC/C=C/C(=O)CCc1ccc(O)c(OC)c1`, the “activity change, negative = inhibition” value was 11.8% (inactive).
